Pf growth 48h = P. falciparum growth inhibition at 48 hours (one generation); AID 504832; 5.9% of 310,000 active; P. falciparum luciferase growth in erythrocytes, 48 h; Potency, µM (series often up to 28.7 µM), for inactives: at the highest dose activity change, negative = inhibition, actives largely listed as inhibitors; active = well fitted inhibition curve with a large enough effect; inconclusive = small, poorly fitted or top-dose-only effect, or another doubt; inactive = no such curve, though single readings can be large or run the other way; also: potency is read from the fitted curve at half-maximal effect; % is scaled to controls: 0 for no effect and ±100 for the full control effect
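Read-out is firefly luciferase luminescence from an integrated reporter in P. falciparum, so falling signal marks reduced parasite growth. Infected erythrocytes were at 2% hematocrit and 0.1% parasitemia (final) in Albumax-supplemented RPMI 1640.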
Shiga inhibitor = Shiga toxin inhibition; Vero cells, Shiga toxin protein synthesis inhibition reporter; inhibition, % at 38.7 µM; 9.2% of 290,000 active; AID 2315; in the data active = inhibition mostly above about 28%, no sharp cut-off; inactive = mostly below about 43%; also: 0% is about no effect
SARS PLpro yeast = SARS-CoV PLP inhibition in yeast. 0.19% of 330,000 active. S. cerevisiae expressing SARS-CoV PLpro, growth rescue. Potency, µM (doses to about 32.9 µM), for inactives: at the top dose activity, positive = growth rescue, hits mostly activators; also: potency is read from the fitted curve at half-maximal effect; 0% is about no effect; nearly all actives have a fitted effect of over 55% in size
Pf growth 96h = inhibits malaria parasite growth, 96 h; P. falciparum luciferase reporter growth, 96 h; Potency, µM (highest dose often 28.7 µM), for inactives: at the top dose activity change, negative = inhibition, most hits filed as inhibitors; 6.9% of 320,000 active; AID 504834; active = well fitted inhibition curve with a large enough effect; inconclusive = small, poorly fitted or top-dose-only effect, or another doubt; inactive = no such curve, though single readings can be large or run the other way; also: potency is read from the fitted curve at half-maximal effect; % is scaled to controls: 0 for no effect and ±100 for the full control effect
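Readout is luminescence from an integrated firefly luciferase in P. falciparum. Red cells, 2% hematocrit and 0.05% parasitemia final, were cultured with compound through two parasite generations (96 hours) at 37 C, 5% CO2.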
NS1 inh = blocks influenza NS1 protein function; Potency, µM (highest dose often 46.1 µM), for the others: at the top dose activity, positive = more growth; 0.4% of 270,000 active; AID 2326; also: potency is read from the fitted curve at half-maximal effect; actives are rising curves; nearly all actives have a fitted effect of over 50% in size
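A cell-based growth assay was used: compounds that relieve NS1-induced slow growth of budding yeast raise OD600. Assay medium was yeast nitrogen base with ammonium sulphate and -URA supplement, pH 6.0, with 2% galactose.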
Cycloheximide cs = counter-screen for Shiga toxin inhibitors: cycloheximide protein synthesis inhibition | max response, % | cell reporter, cycloheximide protein synthesis inhibition counterscreen | 12% of 300,000 active | AID 2314; in the data active = max response mostly above about 13%, no sharp cut-off; inactive = mostly below about 14%; also: read at 38.3 µM for the half of the compounds with a filed dose; 0% is about no effect
Starred values were filed as active, the others as inactive; ? = inconclusive; . = no result shown; [ ] = another dose, or the depositor's remark. Rows were chosen to be rich in hits. Some 21% of all compounds tested hit in one or more screens of this group. Unless noted, calls follow the shape of the full dose curve.

SMILES | Pf growth 48h | Shiga inhibitor | SARS PLpro yeast | Pf growth 96h | NS1 inh | Cycloheximide cs
Cc1cc(C)cc(C(=O)Nc2ccc(N3CCCC3)cc2)c1 | -17% | 72* | 0% | 13% | 2% | 50*
C/C(=N\Nc1ccc(C(=O)O)cc1)c1ccc2c(c1)Nc1ccccc1S2 | ? | 48* | -4% | ? | 1% | 69*
NC(=O)c1c(NC(=O)c2ccc(F)cc2Cl)sc2c1CCC2 | 6% | 31* | -3% | 0% | -12% | 25*
CNC1CCCN(c2c(F)cc3c(=O)c(C(=O)O)cn(C4CC4)c3c2OC)C1 (stereo unspecified) | 4.8µM* | . | . | 4.3µM* | . | .
CC(C(=O)NCc1ccccn1)c1ccc([N+](=O)[O-])cc1 (stereo unspecified) | 1% | -3 | 17% | 3%[5.75 µM] | 3% | 1
COC(=O)C(O)C(O)(CCC(C)C)C(=O)OC1C(OC)=CC23CCCN2CCc2cc4c(cc2C13)OCO4 (stereo unspecified) | . | -27 | . | . | . | -12
Cc1ccc(C(=O)NCC(=O)OC(C)C(=O)NC2CCCCC2C)cc1C (stereo unspecified) | ? | . | -26% | ? | . | .
O=C(NCc1cccnc1)c1ccc(COc2ccc3c(c2)CCC3)o1 | ? | -5 | -6% | . | -71% | 5
Cc1nc(-c2ccc(S(=O)(=O)N3CCN(C4c5ccccc5-c5ccccc54)CC3)s2)cs1 | ? | 94* | 1% | ? | 0% | 30*
CSc1ccccc1NS(=O)(=O)c1cccc2nonc12 | 16% | 15 | 2% | 34% | 19% | -1
CC(OC(=O)c1ccc2c(c1)NC(=O)CS2)C(=O)c1ccc(F)cc1 (stereo unspecified) | . | . | -8% | . | . | .
CC(C)NCC(O)COc1ccc(COCCOC(C)C)cc1 (stereo unspecified) | 2% | 28* | . | 16% | ? | 11
CCOC(=O)C1=C(C)NC(=O)NC1c1cc(Br)c(O)c(OC)c1 (stereo unspecified) | -2% | -7 | 0% | 11% | ? | -1
Cc1ccc(C(=O)OCC(=O)NCCC2=CCCCC2)s1 | 21% | 14 | -13% | -1% | -3% | 0
CCC1(c2ccccc2)NC(=S)N(c2ccc(C)cc2)N1 (stereo unspecified) | 2% | 54 | 11% | ? | . | 27*
CCc1cccc(CC)c1NC(=O)CN1CC(C)SC1=NC1CCCCC1 (stereo unspecified) | ? | -4 | -6% | ? | 18% | -2
COc1cccc(C(NC(=O)c2ccccc2F)NC(=O)c2ccccc2F)c1 | 13µM* | -2 | 8% | ? | 12% | -3
CC(C)(C)NC(=O)c1nn(Cc2ccccc2)c(=O)c2ccccc12 | -5% | 14 | ? | ? | . | 14
O=C(NCc1ccccn1)c1ccc(Cl)c(NC2=NC3CS(=O)(=O)CC3S2)c1 (stereo unspecified) | 5% | 10 | 0% | -7% | -7% | 0
CC(=O)c1c(N2CCN(C)CC2)[nH]c(-c2ccccc2)nc1=S | 1.7µM* | -15 | 2% | 116% | 16% | -3
Cc1occc1C(=O)Nc1cccc(C(F)(F)F)c1 | 6% | 14 | -71% | 19% | -7% | 14
Cc1ccc(CN2CN(S(=O)(=O)c3cccs3)c3nc4ccccc4nc32)cc1 | ? | 81* | 5% | 66% | -1% | 91*
O=C(Cn1c(=O)oc2cccnc21)Nc1ccc(C(F)(F)F)cc1 | 9% | -6 | 3% | 0% | 3% | -1
Cc1ccc(O)c(C(=O)c2cnc3c(c2)CN(CCC(C)C)C(=O)N3)c1 | 2.9µM* | -3 | -4% | 5.2µM* | 1% | -2
CCCC(=O)NCc1nc2ccccc2n1C | 10% | -7 | 1% | 2% | -10% | -4
CC(C)=CC(=O)N1CCC(N2CCC(C(=O)NCC3CCCO3)CC2)CC1 (stereo unspecified) | 36% | -8 | -4% | 10% | 2% | -5
Cc1csc(NC(=O)CSc2nnc(-c3ccc(S(=O)(=O)N4CCCC4)cc3)o2)n1 | 5.9µM* | -4 | -2% | . | 8% | -8
O=C(Nc1ccccc1C(F)(F)F)c1cc(S(=O)(=O)N2CCOCC2)ccc1F | 10% | 14 | 18% | 0.93µM* | -3% | -2
CNC(=S)N(Cc1ccc(OC)cc1)C1CC(=O)N(c2ccc(OC)cc2)C1=O (stereo unspecified) | -22% | 3 | -16% | ? | 11% | -1
COc1ccc(C(=O)Nc2ccc(OC)c(OC)c2)cc1 | 76% | 63* | 2% | -2% | -10% | 33*
